The values below come from the supplement of paper PMC13380429.

The structures appear in SMILES notation.

The subject of test [1] is Vero E6 infected with SARS-CoV-2. Nature of the test: morphology score (similarity to uninfected cells); higher = more like uninfected cells. Conditions: 24 h.
Test [2] has the same test system. The experiment in a line: SARS-CoV-2 infection rate relative to infected DMSO; higher = more infection, active = 60 or less. The following applies: 24 h.

As to `CN1C(C)(C)CCCC1(C)C` [pempidine] (10 µM), the morphology score in test [1] stood at 0.0949. The SARS-CoV-2 infection rate in test [2] was 96% (inactive).

Molecule `O=C(NC[C@H](O)CN1CCc2ccccc2C1)c1cc(NC2COC2)ncn1` (10 µM) yielded a morphology score in test [1] of -0.0443. In addition, the SARS-CoV-2 infection rate in test [2] was 100% (inactive).

As for `O=C(c1ccc(F)cc1)C1CCN(CCCCc2ccccc2)CC1` [4-(4-fluorobenzoyl)-1-(4-phenylbutyl)-piperidine] (10 µM), in test [1], the morphology score was -0.00104. The SARS-CoV-2 infection rate in test [2] is 110% (inactive).

In test [1], `C[C@@H]1CC(=O)NN=C1c1ccc(NN=C(C#N)C#N)cc1` [levosimendan] (10 µM) registered a morphology score of -0.109. The SARS-CoV-2 infection rate in test [2] is 117% (inactive).

As for `CCC1(c2ccccc2)C(=O)N(COC)C(=O)N(COC)C1=O` [eterobarb] (10 µM), in test [1], the morphology score was -0.0955. Besides, the SARS-CoV-2 infection rate in test [2] is 106% (inactive).

With `CCCCc1ccc2[nH]c(NC(=O)OC)nc2c1` [parbendazole] (10 µM), the morphology score in test [1] was -0.112. Moreover, in test [2], the SARS-CoV-2 infection rate was 111% (inactive).

In test [1], `CCCn1c(=O)c(C)cn2nc(N)nc12` (10 µM) returned a morphology score of 0.276. Moreover, the SARS-CoV-2 infection rate in test [2] was 96.5% (inactive).

With `Nc1nc(=O)c2c([nH]1)NCC(CNc1ccc(C(=O)N[C@@H](CCC(=O)O)C(=O)O)cc1)N2C=O` (stereo not given in full) [leucovorin] (10 µM), the morphology score in test [1] was -0.0198. Also, the SARS-CoV-2 infection rate in test [2] is 89.8% (inactive).

As to `CC[N+](CC)(CC)CCC(O)(c1ccccc1)C1CCCCC1` (stereo not given) [tridihexethyl] (10 µM), in test [1], the morphology score is -0.09. Also, in test [2], the SARS-CoV-2 infection rate was 110% (inactive).

The molecule `Cc1cc(C)cc(NC(=O)Cc2ccc(OC(C)(C)C(=O)O)cc2)c1` [efaproxiral] (10 µM) showed a morphology score in test [1] of -0.103. Further, the SARS-CoV-2 infection rate in test [2] is 107% (inactive).

In test [1], `Cc1ncc([N+](=O)[O-])n1CC(C)O` (stereo not given) [secnidazole] (10 µM) displayed a morphology score of 0.17. In addition, the SARS-CoV-2 infection rate in test [2] is 99% (inactive).

`COc1ccccc1N1CCN(CC(O)COc2cc(OC)c(OC)c(OC)c2)CC1` (stereo not given) [enciprazine] (10 µM) showed a morphology score in test [1] of 0.0687. Besides, the SARS-CoV-2 infection rate in test [2] is 110% (inactive).

The molecule `N#C/C(=C\c1ccc(O)c(O)c1)C(=O)OCCc1cccs1` (10 µM) gave a morphology score in test [1] of -0.0101. Also, the SARS-CoV-2 infection rate in test [2] was 108% (inactive).

With `Oc1ccc2c3c1O[C@H]1[C@@H](O)CC[C@@]4(O)[C@@H](C2)N(CC2CCC2)CC[C@]314` [nalbuphine] (10 µM), in test [1], the morphology score is -0.0532. Moreover, the SARS-CoV-2 infection rate in test [2] was 114% (inactive).

In the case of `COc1ccccc1OCCNCC(O)COc1cccc2[nH]c3ccccc3c12` (stereo not given) [carvedilol] (10 µM), the morphology score in test [1] stood at 0.134. Besides, the SARS-CoV-2 infection rate in test [2] is 97.5% (inactive).

Take `O=C(N[C@H]1CN2CCC1CC2)c1ccc2c(c1)OCCO2` (10 µM): in test [1], the morphology score was -0.0253. Also, the SARS-CoV-2 infection rate in test [2] is 100% (inactive).

In the case of `O=C1COc2c(CCNCCN(C(=O)CCNCCc3ccc(Cl)c(Cl)c3)C3CCCCC3)ccc(O)c2N1` (10 µM), in test [1], the morphology score was -0.232. Also, the SARS-CoV-2 infection rate in test [2] is 100% (inactive).

Molecule `NC(=O)[C@@H](CC1CC1)[C@@H](CCC(F)(F)F)C(=O)N[C@H]1N=C(c2ccccc2)c2cccc(F)c2NC1=O` (10 µM) came in with a morphology score in test [1] of 0.179. For the same molecule, the SARS-CoV-2 infection rate in test [2] is 102% (inactive).

The molecule `COc1cccc(-c2ccc([C@@H](Oc3cc(-c4ccc(C[C@H](N)C(=O)O)cc4)nc(N)n3)C(F)(F)F)cc2)c1` (10 µM) returned a morphology score in test [1] of 0.0975. Further, the SARS-CoV-2 infection rate in test [2] is 102% (inactive).

In turn, `O=C(CCN1CCN(C(=O)OCc2cc(Cl)cc(Cl)c2)CC1)c1ccc2[nH]c(=O)oc2c1` (10 µM) gave a morphology score in test [1] of 0.127. In addition, in test [2], the SARS-CoV-2 infection rate is 99.5% (inactive).

Molecule `C[C@]12CC[C@H]3[C@@H](CC[C@]4(O)C[C@@H](O)CC[C@]34C=O)[C@@]1(O)CC[C@@H]2C1=CC(=O)OC1` [K-strophanthidin] (0.833333 µM) registered a morphology score in test [1] of 0.0264. Also, the SARS-CoV-2 infection rate in test [2] is 92% (inactive).

With `CC(CNC(=O)c1cccnc1)NC(=O)c1cccnc1` (stereo not given) [nicaraven] (10 µM), in test [1], the morphology score is -0.02. Besides, the SARS-CoV-2 infection rate in test [2] is 114% (inactive).

On to `O=C(Nc1cccc2cccnc12)c1ccc(N2C(=O)[C@@H]3[C@H](C2=O)[C@@H]2C=C[C@H]3C2)cc1` [endo-IWR-1] (10 µM), for which the morphology score in test [1] was -0.0752. Besides, the SARS-CoV-2 infection rate in test [2] is 98.5% (inactive).

With `N=C(N)NC(=O)c1cnn(-c2cccc3ncccc23)c1C1CC1` [zoniporide] (10 µM), the morphology score in test [1] stood at 0.127. In addition, in test [2], the SARS-CoV-2 infection rate was 115% (inactive).

With `CC1(C)CC[C@]2(C(=O)O)CC[C@]3(C)[C@H](C(=O)C=C4[C@@]5(C)C=C(C#N)C(=O)C(C)(C)[C@@H]5CC[C@]43C)[C@@H]2C1` [bardoxolone] (0.833333 µM), in test [1], the morphology score came out at 0.164. Moreover, the SARS-CoV-2 infection rate in test [2] was 104% (inactive).

In turn, `O=C(Nc1cccc(Nc2ncc(Br)c(NCCc3cnc[nH]3)n2)c1)N1CCCC1` (10 µM) came in with a morphology score in test [1] of -0.00186. The SARS-CoV-2 infection rate in test [2] was 110% (inactive).

For `CC[N+](C)(CC)CC(=O)Nc1c(C)cccc1C` [N-methyllidocaine-iodide] (10 µM), the morphology score in test [1] came out at 0.0478. Also, the SARS-CoV-2 infection rate in test [2] is 100% (inactive).

For the molecule `N#C[C@@H]1CCCN1C(=O)CNC12CC3CC(CC(O)(C3)C1)C2` [vildagliptin] (10 µM), in test [1], the morphology score came to 0.00182. Besides, the SARS-CoV-2 infection rate in test [2] is 91% (inactive).

Consider `CC[C@@]1([C@H]2O[C@H]([C@H]3O[C@@](O)(CO)[C@H](C)C[C@@H]3C)C[C@H]2C)CC[C@H]([C@@]2(C)CC[C@]3(C[C@H](O)[C@@H](C)[C@@H]([C@H](C)[C@H](OC)[C@@H](C)C(=O)O)O3)O2)O1` (10 µM), for which, in test [1], the morphology score was determined as 0.556. Further, the SARS-CoV-2 infection rate in test [2] is 39% (active).

With `CC1(C)CCC(C)(C)c2cc(NC(=O)c3ccc(C(=O)O)cc3)ccc21` [tamibarotene] (10 µM), in test [1], the morphology score worked out at 0.135. The SARS-CoV-2 infection rate in test [2] is 108% (inactive).
